Source: PubChem BioAssay
Most compounds without a hit are left out; they make up all but 4.2% or so of the library.
ssDAF12 agonist: activators of S. stercoralis DAF-12 nuclear receptor | HEK293 ssDAF-12/GRIP1 lit1-tk-luc reporter, luminescence; % of 3 µM dafachronic acid response | activation, % at 6.8 µM | hit rate 1% among 370,000;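 active = activation above the mean over all tested compounds plus 3 SD, cut at about 0.9% in these data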;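 also: 0% = DMSO-only wells and 100% = 3 µM delta7-dafachronic acid wells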
DAX1 inh: inhibitors of DAX1 repression of SF-1 activated StAR promoter | HEK293T StAR-luciferase reporter, SF-1/DAX-1 repression relief | inhibition, % at 6.8 µM | hit rate 1.1% among 370,000;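 active = inhibition above the mean over all tested compounds plus 3 SD, cut at about 3.6% in these data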;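 also: 0% = DAX-1 cells with DMSO and 100% = cells lacking DAX-1 with DMSO; higher inhibition means more luminescence from relief of DAX-1 repression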
hcDAF12 agonist: activators of H. contortus DAF-12 nuclear receptor. HEK293 hcDAF-12 lit1-tk-luc reporter, luminescence; 0% DMSO, 100% Δ7-dafachronic acid. activation, % at 6.8 µM. hit rate 1.4% among 370,000;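 active = activation above the mean of all tested compounds plus 3 SD, cut at about 5.5% in these data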;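 also: 100% = response to 3 µM Δ7-dafachronic acid high control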
hgDAF-12 ag: activates the H. glycines DAF-12 receptor ligand-binding domain; activation, % at 6.8 µM; HEK293 GAL4-hgDAF12 UAS-luciferase reporter, agonist luminescence; normalized to butyrate control; hit rate 1.8% among 370,000;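 active = activation above a cutoff set at the mean of all screened compounds plus 3 SD, cut at about 10% in these data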;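 also: 0% = DMSO wells and 100% = sodium butyrate wells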
SMARCA2 activ: increases SMARCA2 function in MMTV reporter cells | hit rate 1% among 370,000 | MG213 cells, MMTV-luciferase reporter, dexamethasone, overnight | activation, % at 9.1 µM; in the data active = activation above about 7.8%;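 also: 0% = vehicle wells and 100% = reference activator wells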
DAX1 conf: confirmation of human DAX1 (NR0B1) inhibitors; shares compounds with DAX1 inh; HEK293T StAR-promoter luciferase reporter, SF-1/DAX-1 repression; inhibition, % at 6.8 µM; AID 652134; hit rate 87% among 2,400;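 active = inhibition above the average of every tested compound plus 3 SD, cut at about 3.8% in these data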;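 also: 0% = DAX-1 cells with DMSO and 100% = no DAX-1 control cells with DMSO; active compounds raise luminescence by relieving repression of the StAR reporter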
SF1 mutant ctr: nonselective inhibitor or artifact in SF-1 mutant DAX1 counter-screen | shares compounds with DAX1 inh | HEK293 StAR-luciferase, SF-1 AF2 mutant, luminescence | inhibition, % at 6.8 µM | hit rate 78% among 2,400;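 active = inhibition above the mean of all tested compounds plus 3 SD, cut at about 3% in these data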;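 also: 0% = DAX-1 transfected cells with DMSO and 100% = cells without DAX-1 with DMSO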
SMARCA2 conf: confirmation of SMARCA2 (BRM) function activators. MG213 cells, MMTV-luciferase with dexamethasone, luminescence, overnight; MG213 cells expressing E1A, Rb sequestered; DMSO wells 0%, reference activator 100%. activation, % at 9.1 µM. shares compounds with SMARCA2 activ. hit rate 30% among 3,500;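 active = activation above its plate's cutoff, the mean activation of tested wells plus 3 SD, cut at about 7.9% in these data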
VP16 Luc act: GAL4-VP16 reporter activation counter-screen | shares compounds with SMARCA2 activ | HEK293 GAL4-VP16 pG5luc reporter, luciferase luminescence; scaled: DMSO wells 0%, SAHA wells 100% | activation, % at 9.1 µM | hit rate 41% among 3,500 | AID 686939;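 active = activation above the solvent-only control well mean plus 3 SD, averaged across control plates, cut at about 5.2% in these data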
LXR ag: counter-screen for hcDAF-12 agonists: agonists of human LXR-beta. shares compounds with hcDAF12 agonist. AID 743027. 3,400 tested, under 10 active. activation, % at 6.8 µM. HEK293 Gal4-LXR tk-luc reporter, luminescence, 24 h; normalized: DMSO 0%, positive control 100%;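 active = mean percent activation of the reporter above a cutoff set as the average over tested compounds plus their standard deviation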
Target sequence (P55055 whole entry, looked up, the tested form may be a part): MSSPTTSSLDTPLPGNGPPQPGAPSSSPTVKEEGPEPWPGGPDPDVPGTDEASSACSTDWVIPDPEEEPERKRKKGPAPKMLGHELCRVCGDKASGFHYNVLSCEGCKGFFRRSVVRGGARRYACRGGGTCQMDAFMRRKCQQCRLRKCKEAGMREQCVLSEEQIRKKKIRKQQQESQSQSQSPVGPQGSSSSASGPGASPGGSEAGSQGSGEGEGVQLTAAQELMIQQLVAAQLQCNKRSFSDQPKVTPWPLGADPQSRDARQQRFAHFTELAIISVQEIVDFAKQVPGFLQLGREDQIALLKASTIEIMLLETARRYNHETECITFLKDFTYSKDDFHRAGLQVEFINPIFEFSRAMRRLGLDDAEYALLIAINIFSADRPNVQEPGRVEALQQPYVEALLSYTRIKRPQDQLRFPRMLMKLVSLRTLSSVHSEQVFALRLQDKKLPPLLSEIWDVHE
hcDAF12 ag: hcDAF-12 agonism, confirmation assay; shares compounds with hcDAF12 agonist; HEK293 hcDAF-12 lit1-tk-luc reporter, luminescence; % of Δ7-dafachronic acid response; activation, % at 6.8 µM; hit rate 61% among 3,400; AID 743032;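 active = mean activation across triplicate tests above the threshold derived from the earlier primary screen, cut at about 5.5% in these data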;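 also: 0% = DMSO only wells and 100% = 3 µM Δ7-dafachronic acid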
hgDAF12 ag: hgDAF-12 agonism, confirmation assay; shares compounds with hgDAF-12 ag; HEK293 GAL4-hgDAF12 luciferase reporter, agonist mode; percent of butyrate response; activation, % at 6.8 µM; hit rate 80% among 3,300; AID 743050;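 active = mean activation over triplicate wells above the hit cutoff derived from the earlier primary screen, cut at about 11% in these data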;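 also: 0% = DMSO low control and 100% = 2 mM sodium butyrate high control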
LXR ag 2: activates human LXR-beta, counter-screen for DAF-12 agonists; AID 743051; 3,300 tested, under 10 active; shares compounds with hgDAF-12 ag; activation, % at 6.8 µM; HEK293 Gal4-LXR luciferase reporter, 24 h;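 active = mean activation of the triplicate above a set limit carried over from the primary screen, none filed active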
Numbers without * were called inactive; . = no result shown; + = active, no number; ! = not active in a repeat.

SMILES	ssDAF12 agonist	DAX1 inh	hcDAF12 agonist	hgDAF-12 ag	SMARCA2 activ	DAX1 conf	SF1 mutant ctr	hgDAF12 ag	LXR ag 2	others
Brc1ccc(-c2nn3c(-c4ccccc4)nnc3s2)cc1	-1	0	-3	-2	4	.	.	.	.
COc1ccc(OC)c2c1sc(=NC(=O)c1ccco1)n2C	-1	0	4	3	-1	.	.	.	.
Cc1noc(NS(=O)(=O)c2ccc(N/C=C\C(=O)c3cccs3)cc2)c1C	0	2	5	7	3	.	.	.	.
O=C(Nc1ccccc1)Nc1nncs1	-2	0	-1	2	3	.	.	.	.
Cc1ccc(NC(=O)N2CCc3ccccc32)cc1C	1.2*	7.4*	15*	16*	7	16*	8.4*	25*	1	LXR ag=2;hcDAF12 ag=9.4*
CC(C)[C@H]1/C(=C/C2CC2)N2C(=O)C[C@@H](c3ccccc3)N=C2N1Cc1ccc2c(c1)OCO2	-2	-1	-1	0	-3	.	.	.	.
CC(NC(=O)c1cc(COc2ccccc2)on1)c1nccs1 (stereo unspecified)	0	7.3*	7.9*	20*	10*	8.3*	5.2*	19*	1	SMARCA2 conf=7;VP16 Luc act=15*;LXR ag=1;hcDAF12 ag=6.0*
COc1ccc(CN2C(NC(=O)OCc3ccccc3)=NC3=CC(C)(C)n4c(=O)n(-c5ccccc5)c(=O)n4C32)c(OC)c1 (stereo unspecified)	-1	0	-1	3	-2	.	.	.	.
O=C(N[C@H](Cc1ccccc1)C(=O)NCCN1CCOCC1)[C@H]1O[C@@H](n2ccc(=O)[nH]c2=O)[C@H](O)[C@@H]1O	0	0	-1	0	3	.	.	.	.
Cc1cc2c(nc1C)CCCN2Cc1ccc(Br)cc1	0	-1	3	1	-6	.	.	.	.
Cc1c(C(=O)Nc2ccccn2)oc2ccccc12	3.3*	4.7*	13*	14*	4	11*	5.8*	23*	1	LXR ag=2;hcDAF12 ag=17*
COc1ccc(-c2cc(-c3ccccc3O)[nH]n2)cc1OC	0	3.6*	7.9*	16*	13*	.	.	16*	1	SMARCA2 conf=18*;VP16 Luc act=14*;LXR ag=1;hcDAF12 ag=3
O=C(NCCN1C(=O)C2C3C=CC(C3)C2C1=O)c1cc(Cl)cc(Cl)c1 (stereo unspecified)	-1	0	-2	-1	-1	.	.	.	.
CC(C)(C)c1ccc(-c2nnc(N)s2)cc1	1	5.0*	2	17*	2	11*	7.0*	12*	1
COC(=O)c1cc(Cl)nc2ccccc12	-2	0	0	-2	-3	.	.	.	.
COc1ccc(NC(=O)c2oc3ccccc3c2C)cn1	1.1*	6.4*	11*	7	9.8*	6.1*	6.2*	.	.	SMARCA2 conf=9.7*;VP16 Luc act=5.4*;LXR ag=0;hcDAF12 ag=9.8*
C(=N\Nc1nc2ccccc2s1)/c1cccs1	3.3*	7.0*	20*	16*	1	18*	12*	24*	1	LXR ag=2;hcDAF12 ag=17*
CC(=O)c1cccc(Nc2ccc(Br)cc2)c1	-1	9.7*	4	14*	6	12*	6.3*	9	0
COc1ccc(-c2cc(NC=O)c3ncc(-c4cccc(C(=O)N(C)C)c4)n3c2)cn1	-1	0	-2	-2	-3	.	.	.	.
CN(C)c1ccc(CNc2nc3ccccc3n2C)cc1	-1	4.8*	5	15*	-2	8.6*	6.9*	17*	1
Cc1ccc2nc(-c3ccc(NC(=O)CSc4nc(N)cc(=O)[nH]4)cc3)sc2c1	0	4.8*	3	25*	6	7.3*	4.0*	18*	1
C/C(=N\NC(=O)c1ccccc1F)c1cccc(NC(=O)c2ccc(C)cc2)c1	-1	5.0*	1	13*	3	0	1	7	0
CC(=O)c1sc(NC(=O)c2ccc(C(C)(C)C)cc2)nc1C	1	7.6*	6.2*	13*	8.2*	14*	9.6*	19*	1	SMARCA2 conf=8.0*;VP16 Luc act=18*
COc1ccc(/C=C/C(=O)c2ccc(OC)cc2OC)c(OC)c1	-2	-2	-4	-2	0	.	.	.	.
O=C(CNS(=O)(=O)c1cccc2ccccc12)N1CCN(c2ncccn2)CC1	-1	0	-2	0	-5	.	.	.	.
SMILES	ssDAF12 agonist	DAX1 inh	hcDAF12 agonist	hgDAF-12 ag	SMARCA2 activ	DAX1 conf	SF1 mutant ctr	hgDAF12 ag	LXR ag 2	others
C(=N\Nc1nc2ccccc2s1)/c1ccco1	2.6*	6.7*	17*	15*	0	18*	8.2*	21*	1	LXR ag=2;hcDAF12 ag=12*
CS(=O)(=O)Nc1ccc(C2=NN(S(C)(=O)=O)C(c3ccccc3)C2)cc1 (stereo unspecified)	0	2	0	2	1	.	.	.	.
CC(OC(=O)c1ccc(Cl)c(S(=O)(=O)N2CCOCC2)c1)C(=O)NC1CCCCC1C (stereo unspecified)	-1	-1	1	0	-2	.	.	.	.
O=C(Nc1ccc2c(c1)OCCO2)C1c2ccccc2OCC(=O)N1C1CC1 (stereo unspecified)	-1	0	0	0	-3	.	.	.	.
O=c1cc(-c2ccccc2)oc2cc(O)cc(O)c12	-1	5.7*	0	15*	8.5*	9.2*	2	13*	1	SMARCA2 conf=3;VP16 Luc act=7.5*
Cc1cccc(-n2ncc3c(N4CCCC4)ncnc32)c1	1	7.4*	5	18*	7	16*	6.9*	16*	1
CC(=O)OCC(=O)Nc1ccc(N=Nc2ccccc2)cc1	1	4.8*	4	17*	4	10*	6.0*	14*	1
